Measurements as given in PubChem BioAssay AID651658 (Broad Institute, 2012).
“And” between values parts separate entries of the source, which are not always exact repeats. Equal values may be shown once. Among all 340,000 compounds or so, about 5,100 (1.5%) were called active.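 Rule for the calls: active = mean Tm shift, scaled 0 neutral to 100 positive control, at about 1.3% or above, every replicate too (limit read from the data); inconclusive = no clear call, values can overlap the other calls; inactive = the rest.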 The entries come from a sample that favours actives as a whole.

Target: Fibroblast growth factor 22 (Homo sapiens) (UniProt Q9HCT0)
Experiment: FGF22 ligand-induced thermal stabilization – biophysical, thermal shift, single point, FGF22 synaptogenesis inhibitor project, primary screen (AID 651658)
Details: recombinant FGF22 thermal shift, SYPRO orange fluorescence; at 9.99 µM; active compounds read high; percent of sucrose octasulfate shift, DMSO zero

Chain of Fibroblast growth factor 22 (Homo sapiens) (Q9HCT0 whole entry, looked up): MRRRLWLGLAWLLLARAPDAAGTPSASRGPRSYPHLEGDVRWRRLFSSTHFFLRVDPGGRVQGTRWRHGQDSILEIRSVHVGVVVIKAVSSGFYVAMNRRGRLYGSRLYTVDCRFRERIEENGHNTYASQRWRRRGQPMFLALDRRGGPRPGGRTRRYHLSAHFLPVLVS

| Structure (SMILES) | activity (Tm shift, normalised) |
| --- | --- |
| Cc1ccc(C2=Nc3c(ccc4ccccc34)C(c3ccncc3)=NN2)cc1 | 44% (active) |
| C[C@@H]1CCCCO[C@@H](CN(C)Cc2ccncc2)[C@@H](C)CN([C@@H](C)CO)C(=O)c2cc(NC(=O)Nc3ccc(F)cc3)ccc2O1 | -0.232% (inactive) |
| C[C@@H]1CCCCO[C@@H](CN(C)Cc2ccncc2)[C@H](C)CN([C@H](C)CO)C(=O)c2cc(NC(=O)Cc3ccccc3)ccc2O1 | 25.7% (active) |
| CCCNC(=O)Nc1ccc2c(c1)C(=O)N(C)[C@H]1CC[C@H](CC(=O)NCC3CCCCC3)O[C@@H]1CO2 | -0.32% (inactive) |
| C[C@H]1CN([C@@H](C)CO)C(=O)c2cc(NC(=O)Nc3ccccc3)ccc2O[C@H]1CN(C)C(=O)Nc1ccc(F)cc1 | 0.055% (inactive) |
| C[C@@H]1CCCCO[C@H](CN(C)Cc2ccc3c(c2)OCO3)[C@H](C)CN([C@@H](C)CO)C(=O)c2cc(NS(=O)(=O)c3cccs3)ccc2O1 | -0.357% (inactive) and -0.044% (inactive) |
| CCCNC(=O)N1[C@H](C#N)[C@@H](c2ccccc2)[C@H]1CO | 0.065% (inactive) |
| O=C(C[C@@H]1C[C@H]2c3cc(NC(=O)Nc4ccccc4F)ccc3O[C@H]2[C@@H](CO)O1)NC1CCCCC1 | 0.159% (inactive) |
| C[C@H](CO)N1C[C@H](C)[C@@H](CN(C)Cc2cccnc2)Oc2cc(C#CC3CC3)ccc2S1(=O)=O | -0.495% (inactive) |
| O=C(NCCO)c1cccc(-c2cccc3nccn23)c1 | -0.228% (inactive) |
| COc1ccc2c(c1)CCc1cn3ncc(C#N)c3nc1-2 | -0.072% (inactive) |
| O=C(NCC1CC1)[C@H]1[C@H](CO)[C@H]2Cn3c(ccc(/C=C/c4ccccc4)c3=O)[C@@H]1N2C(=O)C1CCC1 | 0.006% (inactive) |
| CN(C)C(=O)c1cccc(-c2ccccc2[C@@H]2[C@@H](CO)N(C(=O)C3CCCCC3)[C@H]2C#N)c1 | 0.22% (inactive) |
| CO[C@@H](CN(C)S(=O)(=O)c1ccccc1)[C@@H](C)CN(Cc1ccccc1Cl)[C@H](C)CO | 0.183% (inactive) |
| C[C@H](CO)N1C[C@H](C)[C@@H](CN(C)S(=O)(=O)c2ccc(F)cc2)Oc2cc(C3=CCCC3)ccc2S1(=O)=O | -0.123% (inactive) |
| O=C(C[C@H]1C[C@H]2c3cc(NC(=O)Nc4ccccc4F)ccc3O[C@H]2[C@H](CO)O1)NCc1ccccn1 | 0.07% (inactive) |
| O=C(NC1Cc2ccccc2C1)[C@@H]1[C@@H](CO)[C@@H]2Cn3c(ccc(C4=CCCC4)c3=O)[C@H]1N2CC1CC1 | 0.451% (inactive) |
| CC(C)c1ccc(S(=O)(=O)NC2CCCC2)cc1 | 0.004% (inactive) |
| COC(=O)C1=CN(c2c(C)cc(C)cc2C)C(N)=C(C#N)C1c1cccc(F)c1 (stereo not given) | -0.26% (inactive) |
| CO[C@H](CN(C)C(=O)c1cnccn1)[C@@H](C)CN([C@@H](C)CO)S(=O)(=O)c1ccc(C)cc1 | 0.044% (inactive) |

| Structure (SMILES) | activity (Tm shift, normalised) |
| --- | --- |
| CN(C)CC(=O)N1[C@H](CO)[C@@H](c2ccc(-c3cccc(C(=O)N(C)C)c3)cc2)[C@@H]1C#N | 0.074% (inactive) |
| Cn1c(=O)n(C)c2cc(S(=O)(=O)Nc3ccc(F)cc3)ccc21 | -0.198% (inactive) |
| COc1ccc2c3c([nH]c2c1)[C@@H](CO)N(C(=O)C1CC1)CC31CCN(Cc2nccs2)CC1 | 0.119% (inactive) |
| CCC(C)N(C(=O)COC(=O)C1C(C(=O)OC)=C(C)NC(C)=C1C(=O)OC)C1CCS(=O)(=O)C1 (stereo not given) | 43.2% (active) |
| CC(C(=O)O)n1cnc2sc3c(c2c1=O)CCCC3 (stereo not given) | 43.5% (active) |
| CN1CCN(C(=O)c2ccc(-c3ccc(Br)cc3)o2)CC1 | -0.078% (inactive) |
| CNS(=O)(=O)c1ccc(NC(=O)Nc2ccc3c(c2)OCO3)cc1 | -0.016% (inactive) |
| C[C@@H]1CN([C@H](C)CO)S(=O)(=O)c2ccc(-c3ccncc3)cc2O[C@H]1CN(C)S(=O)(=O)c1ccccc1F | -0.04% (inactive) |
| C[C@H](CO)N1C[C@H](C)[C@H](CN(C)CC2CCCC2)Oc2ncc(Br)cc2C1=O | -0.016% (inactive) |
| COc1ccc(C(=O)COC(=O)c2c(C)noc2C)cc1Cl | 44% (active) |
| O=[N+]([O-])c1ccc2c(c1)C(O)n1nc(-c3ccccc3)nc1S2 (stereo not given) | 0.035% (inactive) |
| COc1ccc(C(=O)COC(=O)CNC(=O)c2cccs2)cc1Br | -0.191% (inactive) |
| CCN(C[C@H]1N[C@@](CC)(C(=O)OC)[C@H]2C(=O)N(C)C(=O)[C@@H]12)C(=O)Nc1ccc(F)cc1 | -0.067% (inactive) |
| Cc1cc(C(=O)O)ccc1[N+](=O)[O-] | 0.06% (inactive) |
| Cn1cnc(CCNC(=O)C[C@H]2CC[C@@H]3[C@H](COC[C@H](O)CN3C(=O)C3CC3)O2)c1 | -0.297% (inactive) |
| N#Cc1c(NC(=O)CCCl)sc2c1CCCCC2 | 43% (active) |
| COc1cccc(NC(=O)c2nn(-c3ccc(OC)cc3OC)c(=O)c3ccccc23)c1 | 43.4% (active) |
| Fc1ccc(-c2ccc(NCCN3CCOCC3)nn2)cc1 | -0.028% (inactive) |
| COc1ccc(NC(=O)CSc2nc(SC)ns2)c(OC)c1 | 0.019% (inactive) |
| CCCNC(=O)N1C[C@@H](O)COC[C@H]2O[C@H](CC(=O)NCCCN3CCOCC3)CC[C@@H]21 | -0.348% (inactive) |

| Structure (SMILES) | activity (Tm shift, normalised) |
| --- | --- |
| CC(C)NC(=O)N(C)C[C@@H]1OCCCC[C@@H](C)Oc2ccc(NC(=O)NC3CCCCC3)cc2C(=O)N([C@@H](C)CO)C[C@@H]1C | -0.284% (inactive) |
| C[C@H](O)C#Cc1cnc2c(c1)C(=O)N([C@H](C)CO)C[C@@H](C)[C@H](CN(C)CC1CCCCC1)O2 | -0.028% (inactive) |
| Cc1cccc(C)c1NC(=O)CNC(=O)C1CCCC1 | -0.023% (inactive) |
| Cc1ccc(C(=O)N/C(=C/c2cccs2)C(=O)N2CCCCC2)cc1 | 0.095% (inactive) |
| Cc1ccc2[nH]c(=O)c(CC(=O)O)c(-c3ccccc3)c2c1 | -0.089% (inactive) |
| Cc1c(/C=N\NC(=O)c2cc3ccccc3o2)c2ccccc2n1C | 0.961% (inactive) |
| C[C@H](CO)N1C[C@H](C)[C@@H](CN(C)C(=O)C2CCCCC2)Oc2cc(C3=CCCC3)ccc2S1(=O)=O | 0.195% (inactive) |
| O=C(C[C@H]1CC[C@H](NC(=O)C2CCC2)[C@@H](CO)O1)NCCCN1CCOCC1 | 0.216% (inactive) |
| CCOc1ccc(-c2cc(C(=O)N/N=C/c3ccc(O)cc3)c3ccccc3n2)cc1 | 0.307% (inactive) |
| O=C(C[C@H]1CC[C@H]2[C@@H](COC[C@H](O)CN2S(=O)(=O)c2cccc(Cl)c2)O1)Nc1ccccc1 | 1.27% (active) |
| COc1ccc(S(=O)(=O)N2CCCCN3[C@H](CO)[C@H](c4ccc(C5=CCCCC5)cc4)[C@@H]3C2)cc1 | -0.535% (inactive) |
| CC(=O)O[C@]1(C(C)=O)CC[C@H]2[C@@H]3C=C(C)C4=CC(=O)CC[C@]4(C)[C@H]3CC[C@@]21C | -0.13% (inactive) |
| C[C@H]1CN([C@@H](C)CO)S(=O)(=O)c2ccc(Br)cc2O[C@H]1CN(C)Cc1ccccn1 | -0.079% (inactive) |
| O=C(CN1C(=O)S/C(=C\c2ccccc2Cl)C1=O)NC1C=CS(=O)(=O)C1 (stereo not given) | 43.2% (active) |
| CCOc1ccc(CN2CCN(CCCc3ccccc3)C(CCO)C2)cc1 (stereo not given) | -0.164% (inactive) |
| NC(=O)c1ccc(NC(=O)COC(=O)c2c3c(nc4ccccc24)/C(=C\c2ccc4c(c2)OCO4)CCC3)cc1 | -0.321% (inactive) |
| O=C(N[C@H]1CC[C@@H](CCNS(=O)(=O)c2cccc(Cl)c2)O[C@@H]1CO)c1ccccc1 | -0.047% (inactive) |
| O=C(N/N=C/c1ccc(OCc2ccccc2)cc1)c1ccc(O)cc1 | 2.5% (active) |
| Cc1cc(OCCCCOc2ccc(C#N)cc2)ccc1[N+](=O)[O-] | 0.385% (inactive) |
| C[C@H](CO)N1C[C@H](C)[C@@H](CN(C)Cc2ccc(C(=O)O)cc2)Oc2ccc(NC(=O)Cn3cnnn3)cc2CC1=O | -0.125% (inactive) |
